From PMC7862700, “An all-to-all approach to the identification of sequence-specific readers for epigenetic DNA modifications on cytosine” come the findings set out here.

Common to all, as to experiment: DAPPL (digital affinity profiling via proximity ligation, sequencing); 10 mM Tris-HCl pH 7.5, 50 mM NaCl, 1 mM DTT, 4% glycerol, room temperature, 30 min; GST-TFs on glutathione beads, 16-mer random dsDNA library, 0.1% formaldehyde crosslink after washing; high values mean tight binding
What all share (conditions): protein: recombinant; tags: N-terminal GST; dsDNA, one strand shown

One test deals with T1, ELK1 (Homo sapiens, UniProt P19419 1-428).
T1 sequence: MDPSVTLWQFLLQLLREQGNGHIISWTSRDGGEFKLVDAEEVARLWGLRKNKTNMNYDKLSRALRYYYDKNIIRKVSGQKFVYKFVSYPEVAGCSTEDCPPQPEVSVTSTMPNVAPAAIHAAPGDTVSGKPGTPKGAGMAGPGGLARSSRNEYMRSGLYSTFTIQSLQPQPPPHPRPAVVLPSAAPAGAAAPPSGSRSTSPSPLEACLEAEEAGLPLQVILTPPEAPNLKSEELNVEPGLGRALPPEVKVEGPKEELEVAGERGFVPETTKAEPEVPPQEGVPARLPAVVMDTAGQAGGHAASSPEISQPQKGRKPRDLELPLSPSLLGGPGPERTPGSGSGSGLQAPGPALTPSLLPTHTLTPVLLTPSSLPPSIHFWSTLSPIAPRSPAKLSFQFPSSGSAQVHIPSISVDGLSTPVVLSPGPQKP
Put shortly:
(§1)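 Beads coated with glutathione captured GST-fused human transcription factors that had been expressed in yeast, and the factors were then given DNA barcodes and pooled with a tag-only sample. The pools were incubated with 200 nmole of a random double-stranded 16-mer DNA library in Tris/NaCl/DTT/glycerol buffer for 30 min at room temperature, washed, crosslinked with 0.1% formaldehyde and proximity-ligated with BsaI/T4 ligase at 37 °C for 1 h. PCR amplification and Illumina NextSeq500 sequencing came last. Binding signal is each hexamer's read frequency for a factor divided by its frequency for the tag-only sample.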

Another test addresses T2, ERG (Homo sapiens, UniProt P11308 1-479).
T2 sequence: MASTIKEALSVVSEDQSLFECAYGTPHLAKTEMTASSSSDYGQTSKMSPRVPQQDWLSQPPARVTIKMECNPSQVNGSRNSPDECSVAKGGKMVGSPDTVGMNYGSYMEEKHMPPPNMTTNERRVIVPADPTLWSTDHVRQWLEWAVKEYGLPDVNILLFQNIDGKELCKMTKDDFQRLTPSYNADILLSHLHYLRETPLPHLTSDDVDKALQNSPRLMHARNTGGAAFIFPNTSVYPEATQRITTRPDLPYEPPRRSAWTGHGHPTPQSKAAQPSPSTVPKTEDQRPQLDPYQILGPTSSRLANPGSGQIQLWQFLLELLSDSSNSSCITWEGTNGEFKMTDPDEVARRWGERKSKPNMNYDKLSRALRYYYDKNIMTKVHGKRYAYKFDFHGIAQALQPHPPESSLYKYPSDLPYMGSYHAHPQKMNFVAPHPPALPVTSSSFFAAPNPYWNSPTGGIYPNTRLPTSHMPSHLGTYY
Put shortly: as §1

In a further test the target is ELF1 (Homo sapiens, UniProt P32519 1-619). Put shortly:
as §1

The target of the next test is T3, EHF (Homo sapiens, UniProt Q9NZC4 1-300).
T3 sequence: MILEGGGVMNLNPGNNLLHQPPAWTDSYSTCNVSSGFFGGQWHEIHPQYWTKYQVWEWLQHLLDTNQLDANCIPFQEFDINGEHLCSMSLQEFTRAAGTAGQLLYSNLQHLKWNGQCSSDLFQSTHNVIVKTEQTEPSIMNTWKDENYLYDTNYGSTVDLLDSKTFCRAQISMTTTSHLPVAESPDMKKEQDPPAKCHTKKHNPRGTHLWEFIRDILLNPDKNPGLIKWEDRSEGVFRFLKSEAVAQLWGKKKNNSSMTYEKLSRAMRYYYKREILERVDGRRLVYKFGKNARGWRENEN
Put shortly:
as §1

For the next test, the target named is SPIB (Homo sapiens, UniProt Q01892 1-262). Put shortly:
as §1

The target in another test is T4, FEV (Homo sapiens, UniProt Q99581 1-238).
T4 sequence: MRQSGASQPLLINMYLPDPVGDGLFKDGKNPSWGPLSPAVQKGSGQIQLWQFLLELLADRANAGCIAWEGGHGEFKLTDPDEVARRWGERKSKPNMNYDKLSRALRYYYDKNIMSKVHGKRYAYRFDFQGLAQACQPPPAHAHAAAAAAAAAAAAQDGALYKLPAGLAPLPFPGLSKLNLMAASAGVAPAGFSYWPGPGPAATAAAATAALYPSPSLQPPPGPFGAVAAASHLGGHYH
Put shortly: as §1

Another test addresses ETV5 (Homo sapiens, UniProt P41161 1-510). Put shortly:
as §1

A further test addresses ELF4 (Homo sapiens, UniProt Q99607 1-663). Put shortly:
as §1

The target in a further test is T5, ELK4 (Homo sapiens, UniProt P28324-2 1-405).
T5 sequence: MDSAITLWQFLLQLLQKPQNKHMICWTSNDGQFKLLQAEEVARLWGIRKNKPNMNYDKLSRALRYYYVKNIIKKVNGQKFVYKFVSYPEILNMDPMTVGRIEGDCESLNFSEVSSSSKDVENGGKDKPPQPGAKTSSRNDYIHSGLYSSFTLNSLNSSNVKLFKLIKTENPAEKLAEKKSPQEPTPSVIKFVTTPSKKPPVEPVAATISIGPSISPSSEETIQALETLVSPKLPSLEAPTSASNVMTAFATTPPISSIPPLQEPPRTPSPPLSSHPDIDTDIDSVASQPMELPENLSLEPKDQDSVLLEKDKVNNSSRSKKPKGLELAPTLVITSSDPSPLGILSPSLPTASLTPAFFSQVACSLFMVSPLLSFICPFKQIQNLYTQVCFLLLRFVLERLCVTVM
Put shortly:
as §1

The next test has as its target ETV1 (Homo sapiens, UniProt P50549 1-477). Put shortly:
as §1

The next test deals with T6, ERF (Homo sapiens, UniProt P50548 1-548).
T6 sequence: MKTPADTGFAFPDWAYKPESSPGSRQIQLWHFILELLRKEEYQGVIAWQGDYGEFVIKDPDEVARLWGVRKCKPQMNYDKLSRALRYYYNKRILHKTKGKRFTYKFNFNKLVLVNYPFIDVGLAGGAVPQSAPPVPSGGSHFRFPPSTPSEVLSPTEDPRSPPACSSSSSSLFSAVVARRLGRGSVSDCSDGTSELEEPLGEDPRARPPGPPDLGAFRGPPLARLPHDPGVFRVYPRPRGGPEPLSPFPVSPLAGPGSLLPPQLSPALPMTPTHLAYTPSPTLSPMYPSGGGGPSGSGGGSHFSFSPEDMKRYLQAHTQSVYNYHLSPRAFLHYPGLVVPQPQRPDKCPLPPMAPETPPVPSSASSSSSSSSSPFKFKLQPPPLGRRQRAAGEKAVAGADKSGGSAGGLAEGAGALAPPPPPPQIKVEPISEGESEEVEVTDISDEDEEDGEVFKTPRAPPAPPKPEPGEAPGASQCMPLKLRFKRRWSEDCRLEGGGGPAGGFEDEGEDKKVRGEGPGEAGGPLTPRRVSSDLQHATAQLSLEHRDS
Put shortly:
as §1

A further test has as its target T7, ETV3L (Homo sapiens, UniProt Q6ZN32 1-361).
T7 sequence: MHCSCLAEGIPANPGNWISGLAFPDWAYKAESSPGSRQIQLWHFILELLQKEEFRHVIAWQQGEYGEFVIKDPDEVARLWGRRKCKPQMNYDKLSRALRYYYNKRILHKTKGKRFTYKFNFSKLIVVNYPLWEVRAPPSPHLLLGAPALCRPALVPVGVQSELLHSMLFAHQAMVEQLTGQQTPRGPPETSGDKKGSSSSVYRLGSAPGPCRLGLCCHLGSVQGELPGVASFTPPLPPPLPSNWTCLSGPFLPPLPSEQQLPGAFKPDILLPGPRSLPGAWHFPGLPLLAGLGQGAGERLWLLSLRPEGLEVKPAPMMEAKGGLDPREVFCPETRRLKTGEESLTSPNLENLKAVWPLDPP
Put shortly:
as §1

In another test the target is T8, ETS2 (Homo sapiens, UniProt P15036 1-469).
T8 sequence: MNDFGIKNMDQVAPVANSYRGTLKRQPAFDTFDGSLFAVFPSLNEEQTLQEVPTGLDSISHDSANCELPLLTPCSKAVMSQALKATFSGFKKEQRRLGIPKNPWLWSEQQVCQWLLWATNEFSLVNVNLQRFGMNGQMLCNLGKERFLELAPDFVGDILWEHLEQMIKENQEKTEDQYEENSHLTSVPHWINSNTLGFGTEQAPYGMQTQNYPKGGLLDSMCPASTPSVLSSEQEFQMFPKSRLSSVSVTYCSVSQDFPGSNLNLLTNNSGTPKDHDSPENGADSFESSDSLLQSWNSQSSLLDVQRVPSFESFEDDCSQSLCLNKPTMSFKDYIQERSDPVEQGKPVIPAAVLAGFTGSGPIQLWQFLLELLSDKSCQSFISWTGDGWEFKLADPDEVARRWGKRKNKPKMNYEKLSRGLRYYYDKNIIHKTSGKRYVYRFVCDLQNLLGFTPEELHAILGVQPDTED
Put shortly: as §1

The next test addresses T9, SPDEF (Homo sapiens, UniProt O95238 1-335).
T9 sequence: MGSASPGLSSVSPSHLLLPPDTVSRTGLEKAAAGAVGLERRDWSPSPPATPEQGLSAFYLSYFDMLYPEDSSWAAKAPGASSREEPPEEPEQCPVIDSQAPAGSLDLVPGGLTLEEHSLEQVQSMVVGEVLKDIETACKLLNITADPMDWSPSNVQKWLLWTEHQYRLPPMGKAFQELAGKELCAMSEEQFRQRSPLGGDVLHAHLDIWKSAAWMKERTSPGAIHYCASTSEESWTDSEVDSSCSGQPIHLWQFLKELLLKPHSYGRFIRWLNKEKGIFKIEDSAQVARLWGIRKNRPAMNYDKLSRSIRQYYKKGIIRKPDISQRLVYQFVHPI
Put shortly: as §1

The target of the next test is T10, ETV7 (Homo sapiens, UniProt Q9Y603 1-341).
T10 sequence: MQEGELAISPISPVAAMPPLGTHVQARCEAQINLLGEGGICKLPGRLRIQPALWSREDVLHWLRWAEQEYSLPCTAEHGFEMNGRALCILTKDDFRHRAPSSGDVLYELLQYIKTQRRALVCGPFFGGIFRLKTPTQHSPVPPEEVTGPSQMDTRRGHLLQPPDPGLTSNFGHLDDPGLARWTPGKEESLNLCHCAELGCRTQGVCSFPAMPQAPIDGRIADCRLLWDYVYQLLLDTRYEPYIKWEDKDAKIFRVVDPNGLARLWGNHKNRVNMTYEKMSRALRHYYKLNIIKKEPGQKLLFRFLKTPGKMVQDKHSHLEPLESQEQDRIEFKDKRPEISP
Put shortly:
as §1

In a further test the target is T11, ETV3 (Homo sapiens, UniProt P41162-2 1-143).
T11 sequence: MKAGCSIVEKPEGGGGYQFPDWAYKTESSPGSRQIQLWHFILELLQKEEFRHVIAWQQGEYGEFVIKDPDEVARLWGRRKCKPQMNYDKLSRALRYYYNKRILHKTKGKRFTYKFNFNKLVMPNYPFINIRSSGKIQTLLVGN
Put shortly: as §1

The next test concerns the target ETV6 (Homo sapiens, UniProt P41212 1-452). Put shortly: as §1

Chain of ETV5 (P41161 whole entry): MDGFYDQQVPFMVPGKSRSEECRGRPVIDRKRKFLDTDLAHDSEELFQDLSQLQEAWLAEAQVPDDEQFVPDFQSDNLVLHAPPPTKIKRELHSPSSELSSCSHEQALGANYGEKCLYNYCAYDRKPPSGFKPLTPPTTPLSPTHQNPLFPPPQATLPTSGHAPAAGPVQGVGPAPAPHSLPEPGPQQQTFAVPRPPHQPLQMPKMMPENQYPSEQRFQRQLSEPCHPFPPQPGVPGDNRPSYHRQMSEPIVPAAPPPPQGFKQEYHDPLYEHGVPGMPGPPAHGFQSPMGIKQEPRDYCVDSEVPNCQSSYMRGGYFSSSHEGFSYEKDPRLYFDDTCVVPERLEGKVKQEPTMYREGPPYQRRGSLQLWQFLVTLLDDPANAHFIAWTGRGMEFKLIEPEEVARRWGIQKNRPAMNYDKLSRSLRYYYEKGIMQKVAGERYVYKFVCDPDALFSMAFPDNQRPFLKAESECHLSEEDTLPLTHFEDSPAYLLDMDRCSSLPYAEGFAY
Chain of ELF1 (P32519 whole entry): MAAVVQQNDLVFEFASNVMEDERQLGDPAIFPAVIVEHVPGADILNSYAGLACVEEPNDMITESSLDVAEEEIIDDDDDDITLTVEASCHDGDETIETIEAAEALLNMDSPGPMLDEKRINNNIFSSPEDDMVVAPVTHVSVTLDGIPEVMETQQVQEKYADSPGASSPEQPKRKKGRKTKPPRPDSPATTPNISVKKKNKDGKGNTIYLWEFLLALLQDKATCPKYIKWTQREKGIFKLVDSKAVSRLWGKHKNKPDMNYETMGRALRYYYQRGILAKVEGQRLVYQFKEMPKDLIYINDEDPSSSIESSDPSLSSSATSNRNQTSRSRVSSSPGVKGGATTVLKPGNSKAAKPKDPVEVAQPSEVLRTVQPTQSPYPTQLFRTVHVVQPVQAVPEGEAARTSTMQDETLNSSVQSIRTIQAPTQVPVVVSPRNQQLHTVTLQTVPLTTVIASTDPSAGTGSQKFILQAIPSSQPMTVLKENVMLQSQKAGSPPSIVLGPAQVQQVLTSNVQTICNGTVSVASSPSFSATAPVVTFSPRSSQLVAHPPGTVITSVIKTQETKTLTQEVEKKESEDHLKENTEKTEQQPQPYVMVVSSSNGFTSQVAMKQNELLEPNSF
Chain of ETV1 (P50549 whole entry): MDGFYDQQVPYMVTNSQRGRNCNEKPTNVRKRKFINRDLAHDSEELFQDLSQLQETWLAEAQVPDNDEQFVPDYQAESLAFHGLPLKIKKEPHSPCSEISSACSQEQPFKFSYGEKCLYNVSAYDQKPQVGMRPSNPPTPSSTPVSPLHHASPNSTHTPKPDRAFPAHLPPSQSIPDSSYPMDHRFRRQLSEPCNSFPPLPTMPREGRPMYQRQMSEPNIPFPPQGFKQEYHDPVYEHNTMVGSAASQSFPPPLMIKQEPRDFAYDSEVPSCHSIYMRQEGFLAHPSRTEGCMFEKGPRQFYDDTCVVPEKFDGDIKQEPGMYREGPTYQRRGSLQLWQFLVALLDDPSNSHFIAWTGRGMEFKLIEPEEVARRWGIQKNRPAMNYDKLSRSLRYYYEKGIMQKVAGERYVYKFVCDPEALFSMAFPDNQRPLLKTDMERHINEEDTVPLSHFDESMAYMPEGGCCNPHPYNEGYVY
Chain of ETV6 (P41212 whole entry): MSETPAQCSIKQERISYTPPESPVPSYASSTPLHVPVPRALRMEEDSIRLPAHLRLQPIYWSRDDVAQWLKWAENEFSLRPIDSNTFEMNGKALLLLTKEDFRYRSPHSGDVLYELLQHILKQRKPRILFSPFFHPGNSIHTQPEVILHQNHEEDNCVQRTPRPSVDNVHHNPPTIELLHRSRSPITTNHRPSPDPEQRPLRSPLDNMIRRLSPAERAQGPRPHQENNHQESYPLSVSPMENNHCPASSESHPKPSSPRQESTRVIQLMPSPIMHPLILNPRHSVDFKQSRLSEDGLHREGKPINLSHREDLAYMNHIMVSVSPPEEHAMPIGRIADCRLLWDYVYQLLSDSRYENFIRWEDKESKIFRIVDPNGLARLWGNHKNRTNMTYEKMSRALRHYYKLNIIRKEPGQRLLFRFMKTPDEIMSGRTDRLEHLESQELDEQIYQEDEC
Chain of SPIB (Q01892 whole entry): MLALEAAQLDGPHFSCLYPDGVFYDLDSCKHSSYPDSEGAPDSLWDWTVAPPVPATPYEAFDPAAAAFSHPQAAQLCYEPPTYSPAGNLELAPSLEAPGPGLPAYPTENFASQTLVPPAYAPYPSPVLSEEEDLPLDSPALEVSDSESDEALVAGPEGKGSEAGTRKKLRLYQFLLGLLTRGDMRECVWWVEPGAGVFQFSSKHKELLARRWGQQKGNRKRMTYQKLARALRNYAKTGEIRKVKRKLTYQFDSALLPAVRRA
Chain of ELF4 (Q99607 whole entry): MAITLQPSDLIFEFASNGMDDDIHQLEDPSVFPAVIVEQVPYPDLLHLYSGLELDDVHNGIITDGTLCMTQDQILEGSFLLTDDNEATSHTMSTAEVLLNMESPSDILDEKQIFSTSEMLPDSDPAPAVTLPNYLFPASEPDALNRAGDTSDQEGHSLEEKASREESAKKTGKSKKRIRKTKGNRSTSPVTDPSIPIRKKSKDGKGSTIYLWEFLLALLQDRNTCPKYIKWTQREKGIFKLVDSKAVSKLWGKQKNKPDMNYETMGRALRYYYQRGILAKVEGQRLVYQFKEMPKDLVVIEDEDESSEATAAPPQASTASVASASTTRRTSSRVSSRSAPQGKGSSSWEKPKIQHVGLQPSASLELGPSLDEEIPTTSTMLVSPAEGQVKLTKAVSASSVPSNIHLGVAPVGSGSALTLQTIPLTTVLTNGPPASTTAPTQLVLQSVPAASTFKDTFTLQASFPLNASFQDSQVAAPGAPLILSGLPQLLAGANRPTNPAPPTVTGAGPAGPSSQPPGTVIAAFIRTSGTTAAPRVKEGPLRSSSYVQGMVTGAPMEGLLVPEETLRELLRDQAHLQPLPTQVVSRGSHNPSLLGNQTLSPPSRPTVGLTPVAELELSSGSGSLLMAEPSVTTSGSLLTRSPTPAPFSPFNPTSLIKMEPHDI

In the case of GGTACA, the binding signal is 1.08 fold enrichment (6-mer frequency, TF over GST control) with ELK1; 1.09 fold enrichment (6-mer frequency, TF over GST control) in the test with ERG; 1.03 fold enrichment (6-mer frequency, TF over GST control) with ELF1; 1.05 fold enrichment (6-mer frequency, TF over GST control) in the test with EHF; 1.11 fold enrichment (6-mer frequency, TF over GST control) with SPIB; 1.03 fold enrichment (6-mer frequency, TF over GST control) with FEV. The binding signal was 1.05 fold enrichment (6-mer frequency, TF over GST control) with ETV5; 1 fold enrichment (6-mer frequency, TF over GST control) with ELF4; 1.11 fold enrichment (6-mer frequency, TF over GST control) with ELK4; 1.07 fold enrichment (6-mer frequency, TF over GST control) with ETV1; 1.09 fold enrichment (6-mer frequency, TF over GST control) in the test with ERF; 1.04 fold enrichment (6-mer frequency, TF over GST control) in the test with ETV3L. Further, the binding signal with ETS2 was 1.03 fold enrichment (6-mer frequency, TF over GST control); with SPDEF it was 1.11 fold enrichment (6-mer frequency, TF over GST control); in the test with ETV7, 1.11 fold enrichment (6-mer frequency, TF over GST control); with ETV3, 1.09 fold enrichment (6-mer frequency, TF over GST control); with ETV6, 1.11 fold enrichment (6-mer frequency, TF over GST control).
